This is an account of results in PubChem BioAssay AID2014 (Sanford-Burnham Center for Chemical Genomics, 2009).

The target of the test is Polyadenylate-binding protein 1 (Homo sapiens) (UniProt P11940). Kind of test: PABP poly(A) RNA binding inhibitors, primary screen, biochemical, fluorescence polarization, uHTS (AID 2014).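 Further: calls also rest on retests at 20 µM and on dose response follow-up.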 The note with it: stronger effect = higher value.

Hit rate of the full screen: of about 290,000 compounds, about 3,000 (1%) were called active. How the calls were made is not given here. The list comes from a sample in which actives are over-represented; it also holds similar structures and randomly drawn compounds.

Polyadenylate-binding protein 1 (Homo sapiens), sequence (P11940 whole entry, looked up): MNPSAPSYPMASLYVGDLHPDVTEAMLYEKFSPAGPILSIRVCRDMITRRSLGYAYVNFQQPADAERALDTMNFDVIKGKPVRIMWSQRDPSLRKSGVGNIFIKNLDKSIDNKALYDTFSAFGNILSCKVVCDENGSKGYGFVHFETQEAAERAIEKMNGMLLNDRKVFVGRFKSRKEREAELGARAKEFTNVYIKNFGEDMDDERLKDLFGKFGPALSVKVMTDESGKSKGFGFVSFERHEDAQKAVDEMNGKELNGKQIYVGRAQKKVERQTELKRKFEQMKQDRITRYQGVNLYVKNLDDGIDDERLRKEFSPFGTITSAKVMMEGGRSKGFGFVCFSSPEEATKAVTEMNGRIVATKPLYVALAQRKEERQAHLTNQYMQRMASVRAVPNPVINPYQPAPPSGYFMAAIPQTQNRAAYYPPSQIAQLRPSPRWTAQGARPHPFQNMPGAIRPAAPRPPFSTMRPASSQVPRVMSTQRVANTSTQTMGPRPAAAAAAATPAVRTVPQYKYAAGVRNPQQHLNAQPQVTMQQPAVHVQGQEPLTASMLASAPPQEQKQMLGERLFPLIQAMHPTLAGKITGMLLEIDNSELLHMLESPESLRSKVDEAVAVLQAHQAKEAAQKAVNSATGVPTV

The inhibition is the change of the read-out against control, counted positive when it falls. For the molecule `Cc1cccc(-c2c(NC(=O)c3ccco3)oc3ccc(Cl)cc3c2=O)c1`, where the note is “at 35 µM”, the inhibition is -6.1% (inactive).
As to `Cc1cc(C)n2nc(SCC(N)=O)nc2n1`, the inhibition is 51.5% (active) (at 35 µM) and 81.1% (confirmation repeats, at 20 µM).
Turning to `COc1cc(C(=O)Nn2c(CC(C)C)nc3ccccc3c2=O)cc(OC)c1OC`, the inhibition (at 35 µM) was 1.2% (inactive).
Same read-out and setting: in the case of `COc1ccc(/C=N/OCc2ccccc2C#N)c(OC)c1` it was 12.1% (inactive).
On to `CCCc1nc(-c2cc3cc(C)ccc3[nH]c2=O)no1`, for which the inhibition by setting is: (at 35 µM) 61.5% (active); (confirmation repeats, at 20 µM) 60%.
The corresponding values for `O=c1[nH]c(SCc2ccccc2)nnc1-c1ccccc1` are 62.5% (inactive) and -3.1%.
In the case of `O=C(c1ccco1)N1CCN(Cc2cccc(C(F)(F)F)c2)CC1`, the inhibition (at 35 µM) was 6.5% (inactive).
Turning to `O=C(O)C(c1ccccc1)N1C(=O)/C(=C\c2ccc(-c3cccc(Cl)c3)o2)SC1=S` (configuration not stated), the inhibition (at 35 µM) was 76% (active) and the inhibition (confirmation repeats, at 20 µM) is 126%.
For the molecule `CC(C)=N/N=C1/NC(=O)C(Cc2ccccc2)S1` (configuration not stated), the inhibition (at 35 µM) is 4.2% (inactive).
Still for that read-out and setting: the result for `O=C(NCCCc1ccccc1)C(=O)NCC1OCCN1S(=O)(=O)c1ccccc1` (configuration not stated) reads 10.1% (inactive); that for `O=C(NCCCNCc1ccccc1)c1ccc(/C=N/O)nc1`, -3.1% (inactive).
In the case of `Cc1cc(C)cc(NC(=O)CCN2C(=O)c3ccccc3C2=O)c1`, the inhibition (at 35 µM) was 0.7% (inactive).
On the same count and under the same terms, in the case of `CCCCOC(=O)c1[nH]c(C)c(C(=O)OC)c1C` it was -3.8% (inactive).
Same read-out and setting: in the case of `Cc1cccc(OC(C)C(=O)N2CCc3ccccc3C2)c1` (configuration not stated) it was -5.4% (inactive); in that of `Cc1ccc(C(=O)NCC(=O)NCc2cc(=O)n(C)c(=O)n2C)cc1`, 1.4% (inactive).
Consider `O=C(CN1C2=NCCN2c2ccccc21)c1cccs1`, for which the inhibition reads like this: (at 35 µM) 88.7% (active); (confirmation repeats, at 20 µM) 105%.
For `O=C(NCCc1ccc(Cl)cc1)C1CCCN1C(=O)NCc1ccccc1` (configuration not stated), the inhibition (at 35 µM) is -1.3% (inactive).
Turning to `COc1ccccc1N(CC(=O)NC1CCCC1)C(=O)C1(C)CC(=O)N=C2C=CC(C)=CN21` (configuration not stated), for the setting “at 35 µM”, the inhibition was 4.1% (inactive).
For `Cc1ccc(Nc2nc(Cl)c(C=O)s2)cc1`, the inhibition (at 35 µM) was 40.3% (inactive) and the inhibition (confirmation repeats, at 20 µM) came out at 44.5%.
Regarding `Cc1ccc(-c2nn(-c3ccccc3)cc2/C=C2\SC(=S)N(CCCCCC(=O)O)C2=O)o1`, the inhibition (at 35 µM) was 35.4% (active) and the inhibition (confirmation repeats, at 20 µM) came to 54.4%.
As for `COc1ccccc1OC(C)C(=O)Nc1ccc(S(=O)(=O)Nc2nccs2)cc1` (configuration not stated), the inhibition (at 35 µM) is 4.4% (inactive).
The same measure, in the same setting: in the case of `O=C(CNC(=O)c1ccccc1F)c1ccc(Br)cc1` it was 0.1% (inactive).
As to `CCOC(=O)CNC(=O)CSc1ncccc1-c1nc2ccccc2[nH]1`, the inhibition (at 35 µM) was 0.2% (inactive).
On the same count and under the same terms, the result for `Cc1cccc(C(=O)N2CCCC(Nc3ccc(C(C)C)cc3)C2)n1` (configuration not stated) reads 6.3% (inactive); that for `CCn1c(=S)sc2c(=O)n(CC(=O)Nc3ccc(OC)cc3)c(C)nc21`, -6.5% (inactive).
On the same count and under the same terms, in the case of `CCN(CC)c1ccc2cc(C(N)=O)/c(=N\NC(=O)c3ccncc3)oc2c1` it was 1.8% (inactive).
With `CCOC(=O)c1c(C)[nH]c(C2=NNC(=NC(C)COC)SC2)c1C` (configuration not stated), the inhibition is, setting by setting: (at 35 µM) 50.4% (active); (confirmation repeats, at 20 µM) 104%.
Regarding `CC1CCCN(CCCNC(=O)CN2C(=O)COc3ccc(S(=O)(=O)N4CCOCC4)cc32)C1` (configuration not stated), the inhibition (at 35 µM) was 2.3% (inactive).
The same measure, in the same setting: in the case of `Cc1c(-c2cccc(Cl)c2)nc2ccccc2c1C(=O)OCC(=O)N(C)C1CCS(=O)(=O)C1` (configuration not stated) it was 6.7% (inactive).
The same measure, in the same setting: the result for `Nc1nnn(CC(=O)N/N=C/c2ccc(O)cc2)n1` reads 15.3% (inactive).
Same read-out and setting: the result for `Cc1cccc(NC(=O)c2sc3nc(N4CCOCC4)c4c(c3c2N)CCCC4)c1` reads 4.1% (inactive).
Regarding `COC(=O)c1sccc1NC(=O)COc1ccc(Cl)cc1`, the inhibition by setting is: (at 35 µM) 81% (active); (confirmation repeats, at 20 µM) 58.4%.
As to `CC1=C(C(=O)OCC2CCCCC2)C(c2ccc(F)cc2)NC(=O)N1` (configuration not stated), the inhibition (at 35 µM) is 0.3% (inactive).
Still for that read-out and setting: the result for `CN1CCc2c(sc3c2c(NCc2ccco2)nc2nnnn23)C1` reads 94.1% (active); that for `Cc1ccc(CN2CCCOCCS2(=O)=O)cc1`, 5.7% (inactive).
Take `Oc1ccc(N=Cc2sc3ccccc3c2Cl)cc1`: the inhibition reads like this: (at 35 µM) -14% (active); (confirmation repeats, at 20 µM) 68.6%.
On to `Cc1ccnc(N2C(=O)c3ccc([N+](=O)[O-])cc3C2=O)c1`, for which the inhibition (at 35 µM) was 47.5% (inactive).
On the same count and under the same terms, the result for `CCN(CC(=O)NCc1cccs1)C(=O)c1ccccc1F` reads -8.7% (inactive); that for `CCCC(=O)N1CCc2[nH]c3ccccc3c2C1`, 14.1% (inactive).
Regarding `COCCn1c(N)c(N(Cc2ccccc2)C(=O)C2CCCCC2)c(=O)[nH]c1=O`, where the note is “at 35 µM”, the inhibition is 4.9% (inactive).
Regarding `O=C(NC1CC1)C(Cc1ccccc1)NS(=O)(=O)c1ccccc1F` (configuration not stated), under “at 35 µM”, the inhibition is -3.9% (inactive).
As to `CN(C)CCCn1c(=O)n(Cc2ccccc2)c(=O)c2c3c(sc21)CCCCC3`, the inhibition (at 35 µM) is -5.5% (inactive).
